PubChem BioAssay AID1347414 (National Center for Advancing Translational Sciences (NCATS), 2020)
Several values for one entry are separate records, joined by “and”; a condition that tells them apart may be missing. Identical values can stand only once. Results filed as inconclusive are left out. Activity calls are given as the source filed them. Calls follow the shape of the dose curve; as a rule, active = well fitted inhibition curve with a large enough effect; inconclusive = small, poorly fitted or top-dose-only effect; inactive = no such curve, though single readings can be large or run the other way.
Potency is read from the fitted curve at half-maximal effect.

Assay: qHTS to identify inhibitors of the type 1 interferon - major histocompatibility complex class I in skeletal muscle: Secondary screen by immunofluorescence; also: nearly all actives have a fitted effect of over 70% in size
Settings: C25cl48 myoblasts, IFN-b induced HLA-ABC immunofluorescence, 24 h; series mostly up to 49.8 µM
Description: Assay Submitter (PI): Travis B. Kinder Ph.D. & James Inglese Ph.D. Assay Development and Screening Technology Laboratory (ADST) National Center for Advancing Translational Sciences (NCATS), Rockville, MD National Institute of Health (NIH), Bethesda, Maryland Idiopathic inflammatory myopathies, collectively referred to as myositis, are a group of rare autoimmune diseases characterized by skeletal muscle inflammation, weakness, and usually accompanied by systemic pathologies of the skin, lungs, or vasculature. Current immunosuppressive therapies and glucocorticoids are often not curative and are accompanied by harsh side effects, especially in children with juvenile myositis. We initiated a drug repurposing and development program to identify more targeted, less toxic therapeutics to treat myositis. Although its cause is not known, muscle from a subset of patients have an abundance of the inflammatory type 1 interferon (IFN) and a down-stream product major histocompatibility complex class I (MHC class I), which are both thought to contribute to damage and weakness. We conducted quantitative high throughput screening (qHTS) on 6,576 compounds (4,679 unique) through a series of cell-based assays to identify those that inhibit the IFN-stimulated expression of MHC class I in muscle precursor cells (myoblasts). The compound identification and evaluation strategy utilized a primary screen with reporter-tagged MHC class I in genome-engineered myoblasts, ATP content counter screen for viability, HLA-ABC immunofluorescence secondary screen, and HLA-B RT-qPCR tertiary screen. To verify activity of compounds identified by qHTS in HLA-B HiBit reporter cells, compounds were assayed by high throughput HLA-ABC immunofluorescence. Briefly, 216 compounds identified from primary and counter screening as inhibitory with minimal cytotoxicity were dispensed into black/clear bottom […] using acoustic dispensing in an 11-point, 1:3 titration with a high final concentration of 50 uM. Normal immortalized human myoblasts C25cl48 were added to the plates with 4.0 ng/ml human IFN-beta for 24 hours, fixed, stained by immunofluorescence for HLA-ABC protein, nuclei, and cell body, and analyzed by laser scanning cytometry as described by Auld et al., 2006. References: Auld DS, Johnson RL, Zhang Y, Veith H, Jadhav A, Yasgar A, Simeonov A, Zheng W, Martinez ED, Westwick JK, Austin CP, Inglese J. 2006. Fluorescent protein-based cellular assays analyzed by laser-scanning microplate cytometry in 1536-well plate format. Methods Enzymol 414:566-89. doi:10.1016/S0076-6879(06)14029-X
PROTOCOL TABLE (as described by Inglese et al., 2007) SEQUENCE No. (e.g., 1, 2, 3, etc.); […] (e.g., Cells, Incubation, Reagent, etc.); VALUE; DESCRIPTION 0; Compounds; 25 nl; Follow-up compounds dispensed at 25 nl/well with Labcyte Echo 655 acoustic dispenser in triplicate Aurora ChemLib 1536K black/clear bottom, low base, TC 1536-well plates (00019324). Also dispensed 25 nl/well DMSO control, ruxolitinib IFN-b inhibitor control titration, and digitonin cytotoxic control 1a; Cells; 5 uL; Multidrop Combi (Thermo Scientific) to seed 125 cells/well into eight plates in 5 ul/well of iHSKM growth medium (GM) without dexamethasone into columns 1+2. Add metal lids with gas-exchange holes 1b; Cells; 5 uL; Multidrop Combi (Thermo Scientific) to seed 125 cells/well into eight plates in 5 ul/well of iHSKM GM without dexamethasone + 4 ng/ml IFN-b into columns 3 - 48. […]
With O=[N+]([O-])/C=C/c1ccc2c(c1)OCO2 the Potency was 18200 nM (active).
For CC(C)[C@]12O[C@H]1[C@@H]1O[C@]13[C@]1(O[C@H]1C[C@H]1C4=C(CC[C@@]13C)C(=O)OC4)[C@@H]2O, the Potency was 91.4 nM (active).
For O=c1[nH]c2ccc(Cl)cc2c(N[C@@H]2CN3CCC2CC3)c1-c1nc2ccccc2[nH]1, the Potency was 1620 nM (active).
For C/C1=C/C[C@@H](/C(C)=C/c2csc(C)n2)OC(=O)C[C@H](O)C(C)(C)C(=O)[C@H](C)[C@@H](O)[C@@H](C)CCC1, the Potency was “inactive”.
For CC(=O)OC[C@H]1O[C@@H]([S-])[C@H](OC(C)=O)[C@@H](OC(C)=O)[C@@H]1OC(C)=O.CC[PH+](CC)CC.[Au], the Potency was 576 nM (active).
For CC(C)(C)c1cc(C=C(C#N)C#N)cc(C(C)(C)C)c1O, the Potency was “inactive”.
For C[C@@H]1O[C@@H](O[C@H]2C[C@@H](O)[C@]3(CO)[C@H]4[C@H](O)C[C@]5(C)[C@@H](C6=CC(=O)OC6)CC[C@]5(O)[C@@H]4CC[C@]3(O)C2)[C@H](O)[C@H](O)[C@H]1O, the Potency was 64.7 nM (active).
In the case of COC(=O)[C@@]12OC[C@]34[C@H]([C@@H](O)[C@@H]1O)[C@@]1(C)CC(=O)C(O)=C(C)[C@@H]1C[C@H]3OC(=O)[C@H](OC(=O)/C=C(\C)C(C)C)[C@@H]24, the Potency is reported as 36.4 nM (active).
In the case of Cc1sc2c(c1C)C(c1ccc(Cl)cc1)=N[C@@H](CC(N)=O)c1nnc(C)n1-2, the Potency is reported as 162 nM (active).
For CC(C)[C@]12O[C@H]1[C@@H]1O[C@@]13[C@@]1(C)CCC4=C(COC4=O)[C@@H]1C[C@@H]1O[C@@]13C2=O, the Potency was 162 nM (active).
In the case of C/C(=C\c1csc(C)n1)[C@@H]1C[C@@H]2O[C@]2(C)CCC[C@H](C)[C@H](O)[C@@H](C)C(=O)C(C)(C)[C@@H](O)CC(=O)O1, the Potency is reported as “inactive”.
For CC1(C)CC[C@]2(NC(=O)C(C)(F)F)CC[C@]3(C)[C@H](C(=O)C=C4[C@@]5(C)C=C(C#N)C(=O)C(C)(C)[C@@H]5CC[C@]43C)[C@@H]2C1, the Potency was 3240 nM (active).
In the case of O=C1/C(=C\c2ccccc2)C[C@@]2(O)[C@H]3Cc4ccc(O)c5c4[C@@]2(CCN3CC2CC2)[C@H]1O5, the Potency is reported as 2290 nM (active).
In the case of COc1cccc2c1C(=O)c1c(O)c3c(c(O)c1C2=O)C[C@@](O)(C(=O)CO)CC3OC1CC(N2CCOC(OC)C2)C(O)C(C)O1 (stereo not given in full), the Potency is reported as 57.6 nM (active).
For CC[C@@]1(O)C(=O)OCc2c1cc1n(c2=O)Cc2cc3ccccc3nc2-1, the Potency was 1.62 µM (active) and 2.05 µM (active).
For Cc1[nH]ncc1-c1cc2nc([C@@H]3CC4CCN3CC4)[nH]c(=O)c2s1, the Potency was 3640 nM (active).
In the case of CC1=C(O)C(=O)C=C2C1=CC=C1[C@@]2(C)CC[C@@]2(C)[C@@H]3C[C@](C)(C(=O)O)CC[C@]3(C)CC[C@]12C, the Potency is reported as 1150 nM (active).
For COC(=O)[C@]12CCC(C)(C)C[C@H]1[C@H]1C(=O)C=C3[C@@]4(C)C=C(C#N)C(=O)C(C)(C)[C@@H]4CC[C@@]3(C)[C@]1(C)CC2, the Potency was 3640 nM (active).
In the case of C[C@@H]1O[C@@H](O[C@@H]2C=C3CC[C@@H]4[C@H](CC[C@]5(C)[C@@H](c6ccc(=O)oc6)CC[C@]45O)[C@@]3(C)CC2)[C@H](O)[C@H](O)[C@H]1O, the Potency is reported as 36.4 nM (active).
With Cc1[nH]nc2ccc(-c3cncc(OC[C@@H](N)Cc4c[nH]c5ccccc45)c3)cc12 the Potency was 230 nM (active).
